Laboratory results as given in PubChem BioAssay AID900 (National Center for Advancing Translational Sciences (NCATS), 2007).
Several values for one entry are separate records, joined by “and”; a condition that tells them apart may be missing. Identical values can stand only once. Hit rate of the full screen: of about 75,000 compounds, about 20 (0.03%) were called active. About 1% were inconclusive and are not listed. Calls follow the shape of the dose curve; as a rule, active = well fitted inhibition curve with a large enough effect; inconclusive = small, poorly fitted or top-dose-only effect; inactive = flat fitted curve, though single readings scatter. A selection follows.

biological target: Caspase-1 (Homo sapiens) (UniProt P29466); experiment: qHTS Assay for Allosteric/Competitive Inhibitors of Caspase-1; conditions: Caspase-1 enzyme, Ac-WEHD-AFC fluorogenic rate; series mostly up to 57.5 µM; activity change, negative = inhibition: at the top concentration
Source text: NIH Molecular Libraries Screening Centers Network [MLSCN]
NIH Chemical Genomics Center [NCGC]
PI Name: Dr. James Wells,
Dr. Enrique Perez-Paya, Dr.Janice Williams, Dr. Dennis Wolan, a person
The caspases (Cysteine Aspartyl Protease) comprise a related family of 14 dimeric proteases that are critical mediators of apoptosis (programmed cell death) and inflammation. The caspases represent an important class of drug targets for stroke, ischemia, cancer and inflammatory diseases. […] One goal of this project was to identify compounds that act as allosteric inhibitors via stabilizing the procaspase form of the enzyme. Previous work in Well's laboratory has shown that such allosteric inhibitors can be identified and these act by binding at the dimer interface of enzyme (Hardy, Lam et al., 2004).
The biochemical assay was configured using purified caspase 1 at a high enzyme concentration to promote formation of the homodimers and thus facilitate the identification of allosteric inhibitors. The overall goal was to identify reversible inhibitors with better drug-like properties than the currently available set of aspartyl-containing peptidomimetics that covalently bind the active site. Caspase 1 was assayed using the profluorescent substrate Ac-WEHD-AFC. After initiation of the assay with substrate the plates were rapidly read using an automated robotic system (Kalypsys, Inc.) to maintain consistent timing. A kinetic mode of detection was used where the initial rate was collected (estimated final product formation was ~10%). Compounds were screened as a concentration-titration series that ranged from 57 uM to 0.7 nM. Below is the protocol used for caspase 1.
NCGC Assay Protocol Summary:
Caspase 1 was prepared in buffer (50 mM HEPES pH 7.5, 50 mM KCl, 200 mM NaCl, 10 mM DTT, 0.1% CHAPS) at a concentration of 66.6 nM and 3 uL was dispensed to all wells using black solid Kalypsys 1536-well plates. 20 nL of DMSO containing compounds was added using a pin-tool (Kalypsys Inc.) to columns 5-48. Then 20 nL of DMSO solution from a control plate was added to columns 1-4. Controls were: Column 1, 16 point titration with each concentration in duplicate (1:1 dilutions in DMSO; final starting concentration was 57 uM) of the caspase 1 inhibitor Ac-WEHD-CHO (Alexis Biochemicals); Column 2, a 16 point titration with each concentration in duplicate of the free AFC fluorophore prepared in DMSO (Alexis Biochemicals), final starting was 40 uM; Column 3 neutral (DMSO only) control; Column 4: DMSO alone, to serve as a negative control (no substrate was added). Then 1 uL of 20 uM the substrate Ac-WEHD-AFC (Alexis Biochemicals) prepared in the same buffer was dispensed to all wells except columns 2 and 4 and the plates were immediately transferred (< 1 min) to the Viewlux. The plates were then exposed using 405 nm excitation/520 nm emission filters for 4 sec and read at 20 sec intervals for 3 min. Final enzyme concentration was 50 nM and the final substrate concentration was 5 uM.
Concentration-response curves were fitted to the data calculated from slope of the linear regression of fluorescent intensity versus time (the rate). The concentration-effect curves were then classified based on curve quality (r2), response magnitude and degree of measured activity. […] Inconclusive compounds had appreciable concentration-dependent effects on both the measured rate and the interpolated basal fluorescence intensity at the start of the reaction but where the basal fluorescent intensity was marginal (e.g. < 10-fold). Inconclusive compounds also encompass highly fluorescent compounds (>100-fold increases in fluorescent intensities values relative to controls) where artificial concentration-dependent decreases in the rate occurred at high compound concentrations due to fluorescent interferences.
Keywords: Caspase 1, proteases, profluorescent, MLSMR, MLSCN, NIH Roadmap, qHTS, NCGC

Activity change, negative = inhibition, inactive:
CC(C)N(CCNC(=O)c1ccc(-n2c(=O)c(=O)[nH]c3ccccc32)cc1)C(C)C -4.26%
Cc1ccccc1CSCC(=O)NC(=O)NC(C)(C)C 0.035%
O=C(O)CCC(=O)NCc1ccc2[nH]c3c(c2c1)CCCC3 -11.4%
CCn1ncc(C2=NOC(C(=O)Nc3ccccc3C(=O)OC)C2)c1C (stereo not drawn) -4.14%
CO[C@H]1COC(=O)[C@@H](C)NC(=O)C/C=C\[C@@H](C)[C@H](OC)COC(=O)C/C=C\[C@@H]1C 1.2% [at 11.5 µM]
CO/N=C\[C@@H](C)[C@H](OCc1ccccc1)C(C)C 1.85% [at 11.5 µM]
CC(=O)OCC(=O)C1CCC2C3CCC4=CC(=O)CC[C@@]4(C)C3CC[C@]12C (stereo partly drawn) 2.9%
CC(C)[C@@H](OCc1ccccc1)[C@H](C)/C=N\OC[C@@H](C)[C@H](OCc1ccccc1)C(C)C -1.54% [at 11.5 µM]
COC(=O)CC1C(C)(C)C(OC(C)=O)C2CC3=C4CC(=O)OC(c5ccoc5)[C@]4(C)CCC3[C@@]1(C)C2=O (stereo partly drawn) 0.908%
O=C(CSc1nc2ccccc2[nH]1)c1cccs1 1.91%
CC(=O)Oc1c2c(c3c(c1CC=C(C)C)O[C@@]14C(=CC5CC1C(C)(C)OC4(C/C=C(\C)C(=O)O)C5=O)C3=O)OC(C)(CCC=C(C)C)C=C2 (stereo partly drawn) -4.73%
Cc1cc(C)cc(C#CC2C=CC(Oc3ccc(C4CCCC4)cc3)C(CO)O2)c1 (stereo not drawn) -0.183% [at 11.5 µM]
Cc1sc2c(c1C)c(=O)n(-c1ccccc1)c1nncn21 0.0448%
CC(C)CN1CCc2nc(-c3ccccc3)c3c(c2C1)COC(C)C3 (stereo not drawn) -0.646% [at 11.5 µM]
C=CCOC(=O)C(C(C)=O)C(NC(=O)OC)c1ccccc1 (stereo not drawn) -2.17% [at 11.5 µM]
COc1c(C(C)C)oc2cc3oc(=O)ccc3cc12 -1.57%
Cc1oc(C)c(C(=O)NCCCC(=O)O)c1C(=O)NCCCC(=O)O 0.175%
CC(CCC(=O)O)C1CCC2C3C(O)C[C@@H]4CC(O)CC[C@@]4(C)C3CC[C@@]12C (stereo partly drawn)
CN(C)CCc1c[nH]c2ccc(Cn3cncn3)cc12 -1.76%
Nc1ncn(C2OC(CO)C(O)C2O)c(=O)n1 (stereo not drawn) -1.92%
Cc1occc1C(=O)Nc1nnc(C2CCCCC2)s1 -2.34%
Oc1ccc2c(c1)OCC1c3cc4c(cc3OC21)OCO4 (stereo not drawn) -0.0099%
C#CCC(C(=O)OC)(C(=O)OC)C(C[N+](=O)[O-])c1ccccc1 (stereo not drawn) -0.949% [at 11.5 µM]
O=C(c1cccs1)N1CCN(Cc2ccc3c(c2)OCO3)CC1 -3.62%
C=C[C@](C)(O)CCC1C(=C)CCC2[C@@](C)(CO)CCC[C@@]12C (stereo partly drawn) 1.13%
C=C1C([C@@]2(C)C(OC(C)=O)CC(=O)O[C@@](C)(COC(C)=O)C2CC(=O)OC)C(OC=O)C(OC(=O)C(O)C(C)CC)[C@]2(C)C(c3ccoc3)CC(=O)C12O (stereo partly drawn) -0.335%
CSc1ccc(Cl)c(C(=O)OCC(=O)N2CC(C)OC(C)C2)c1 (stereo not drawn) -2.09%
CC(C)(C)c1ccc(OC2C=CC(C#Cc3ccccc3)OC2CO)cc1 (stereo not drawn) -6.01% [at 11.5 µM]
COc1cccc([C@H]2Oc3ccc(OC)cc3/C(=N\OCC[C@@H]3C=C[C@H](OC(C)=O)[C@H](COC(C)=O)O3)[C@@H]2O)c1 -0.817% [at 11.5 µM]
CC(=O)OCCC(C)C -2.94%
CCCNC(=O)OC[C@@H]1O[C@H](c2ccccc2)C=C[C@@H]1Oc1ccc(OC)cc1 -0.962% [at 11.5 µM]
CO[C@H]1COC(=O)C/C=C\[C@H](C)COC(=O)[C@@H](OCc2ccccc2)/C=C\[C@@H]1C -1.1% [at 11.5 µM]
C=CCNC(=O)CCCC(=O)NCC=C -0.805%
Oc1cc(O)c2c(c1)OC(c1ccc(O)c(O)c1)C(O)C2 (stereo not drawn) -1.07%
Cn1c(=O)n2n(c1=O)[C@H]1[C@H](O)[C@H]3O[C@H]3C(=O)[C@H]1CC2 1.82% [at 11.5 µM]
N#Cc1c(/N=C/N2CCCC2)oc(-c2ccccc2)c1-c1ccccc1 -3.24%
O=C(c1ccc(-n2cnnn2)cc1)N1CCN(C(c2ccccc2)c2ccccc2)CC1 -2.39%
CC(C)CO/N=C1/C[C@@H](O)[C@@H](O)[C@@H]2[C@@H]3C(=O)N(C[C@@H]4CCCO4)C(=O)[C@H]3CC[C@@H]12 -2.12% [at 11.5 µM]
COC(=O)c1ccc(C(NC(=O)OCc2ccccc2)/C(C)=C/[C@@H](C)C(=O)NCc2cc(C)on2)cc1 (stereo partly drawn) -1.01%
COC(=O)[C@@H]1C[C@@]2(O)[C@H](O)[C@H](O)[C@H](O)C[C@H]2N1Cc1ccc(C)s1 1.18%
OC(CCl)CCl -4.21%
CCCn1c(-c2ccc(F)cc2)nc2c(NC3CCN(Cc4ccccc4)C3)nc(C)nc21 (stereo not drawn) -1.74%
CO[C@@H]1COC(=O)C/C=C\[C@H](C)[C@@H](NS(=O)(=O)c2ccc(C)cc2)COC(=O)C/C=C\[C@@H]1C 2.78% [at 11.5 µM] and -1.73% [at 11.5 µM]
COC(=O)C1=C(N)Oc2cc(C)oc(=O)c2C1c1cccnc1 (stereo not drawn) -0.354%
COC(=O)C(C(=O)OC)[C@@H]1CCCC(=O)C1 -6.21% [at 11.5 µM]
CO[C@H]1COC(=O)CCC[C@@H](C)[C@H](OC)COC(=O)[C@@H](C)NC(=O)C/C=C\[C@@H]1C -4.01% [at 11.5 µM]
CC(C)C(NC(=O)OCc1ccccc1)C(=O)OCC(=O)N1C(C)CCCC1C (stereo not drawn) 2.43%
Cc1c(O)cc(O)c2c(=O)c(-c3ccc(O)cc3)coc12 4%
C/C(CCN1CCCCc2nc(C)c(C)cc21)=N\O[C@@H](C)c1cn([C@@H]2COC[C@@H]2O)nn1 -3.82% [at 11.5 µM]
Cc1cc(NC(=O)COn2nnc3ccccc32)no1 -0.927%
CCC1=C(OC(=O)N(CC)CC)N2C(=O)OC(=NCCc3c[nH]c4ccccc34)[C@]2(C)[C@H]2C1=CC[C@H]1C(=O)N(CC)C(=O)[C@H]12 -2.1%
C/C(CCN1CCc2nc(-c3ccccc3)c(-c3ccccc3)cc2C1)=N\O[C@@H](C)c1cn([C@@H]2COC[C@@H]2O)nn1 -2.17% [at 11.5 µM]
CCCN1Cc2cccc(C(=O)NCc3ccccc3)c2C1=O 0.937%
COC(=O)C1=C(C)N(Cc2ccccc2)C2=C3C(=O)N(c4ccccc4)C(=O)C3[C@@](O)(C(=O)OC)C(=O)N2C1c1ccccc1 (stereo partly drawn) 2.38% [at 11.5 µM]
CCS(=O)(=O)N(C)[C@@H]1c2cc(C#N)ccc2OC(C)(C)[C@H]1O
CC(C)C(N)C(=O)OCCOCn1cnc2c(=O)[nH]c(N)nc21 (stereo not drawn) 1.53%
CN(CCOc1ccc(CC2SC(=O)NC2=O)cc1)c1ccccn1 (stereo not drawn) 0.247%
CC(C)C(=O)Nc1cccc(C(=O)Nc2ccc3c(c2)OCO3)c1 -1.84%
O=C(O)C(O)[C@@](O)(Cc1ccc(O)cc1)C(=O)O (stereo partly drawn) 1.66%
CCOC(=O)C1C(=O)C=C(c2ccc(OC)cc2)CC1c1ccco1 (stereo not drawn) -17%
COc1ccc(/C=C/NC(=O)Cc2ccc(OC)c(OC)c2)cc1 -0.944% [at 11.5 µM] and -1% [at 11.5 µM]
C=CC(=O)c1ccc2ccccc2c1 -1.84%
CC1(C)OC2CO[C@]3(COS(N)(=O)=O)OC(C)(C)OC3C2O1 (stereo partly drawn) -0.898%
O=C(c1cnccn1)N1CCC2(CCCN(Cc3ccccc3)C2)CC1 -0.443%
CCN1CCCC1CNC(=O)Cn1cnc2ccc(S(=O)(=O)N3CCC(C)CC3)cc2c1=O (stereo not drawn) -9.64%
CCCCNc1nc(C)nc2c1nc(-c1ccccc1)n2CCCCN(CC)CC -0.324%
CC1OC(OCC2OC(Oc3c(-c4ccc(O)c(O)c4)oc4cc(O)cc(O)c4c3=O)C(O)C(O)C2O)[C@@H](O)C(O)C1O (stereo partly drawn) -2.04%
COc1ccc(CCC(=O)c2c(O)cc(OC3OC(CO)C(O)C(O)C3O[C@@H]3OC(C)C(O)C(O)C3O)cc2O)cc1O (stereo partly drawn) -0.654%
CC(=O)OCC1OC(C#CCCCc2ccccc2)C=CC1OC(C)=O (stereo not drawn) -0.276% [at 11.5 µM] and -3.22% [at 11.5 µM]
CN(C)CCCCNC(=O)c1ccc(Cc2nc3ccccc3[nH]2)cc1 -0.198%
COC(=O)c1ccc(C23CC4(C2)[C@H](CN(Cc2cccnc2)[C@@H]4c2ccccc2)C3c2ccc(Cl)nc2)cc1 (stereo partly drawn) -0.327%
CN(C)/C=N/c1cc(=O)n(C)c(=O)n1CC1CC1 -0.404%
CS(=O)(=O)N(CC(=O)NCc1ccco1)c1ccc2c(c1)OCO2 -0.19%
CO[C@H]1COC(=O)[C@H](Cc2ccccc2)NC(=O)C/C=C\[C@@H](C)[C@H](OC)COC(=O)C/C=C\[C@@H]1C -1.56% [at 11.5 µM]
O=C1NS(=O)(=O)c2ccccc21 1.43%
CC1(C)C=CC(=O)[C@]2(C)C1CC(=O)[C@]1(C)C2CC[C@@]2(C)C(c3ccoc3)OC(=O)C3OC321 (stereo partly drawn) -0.79%
CC(=O)OCC(=O)[C@@]1(O)CCC2C3CCC4=CC(=O)CC[C@]4(C)C3C(=O)C[C@]21C (stereo partly drawn) -0.497%
COC1[C@H](OC(N)=O)C(O)[C@H](Oc2ccc3c(O)c(NC(=O)c4ccc(O)c(CC=C(C)C)c4)c(=O)oc3c2C)OC1(C)C (stereo partly drawn) -0.344%
CC(CCO)Nc1nc2c([nH]1)c(=O)n(C)c(=O)n2C (stereo not drawn) -0.389%
C=CCN(c1ccc(C(N)=O)cc1)S(C)(=O)=O 1.76%
CCCCNc1nc2c(c(=O)[nH]c(=O)n2C)n1CCOc1ccccc1 1.95%
CCCc1nc2c(C)cc(-c3nc4ccccc4n3C)cc2n1Cc1ccc(-c2ccccc2C(=O)O)cc1 -1.74%
CCc1c(C)sc(NC(=O)OC)c1C(=O)N1CCOCC1 -1.76%
